Laboratory results reported in PubChem BioAssay AID504339 (National Center for Advancing Translational Sciences (NCATS), 2011).
Among all 390,000 compounds or so, about 17,000 (4.4%) were called active. About 8% were inconclusive and are not listed. Calls come from the whole dose curve; as a rule, active = well fitted inhibition curve with a large enough effect; inconclusive = small, poorly fitted or top-dose-only effect; inactive = no such curve, though single readings can be large or run the other way. The entries come from a sample that favours actives as a whole.

biological target: Lysine-specific demethylase 4A (Homo sapiens) (UniProt O75164); assay: qHTS Assay for Inhibitors of JMJD2A-Tudor Domain; conditions: AlphaScreen JMJD2A-Tudor / H3K4me3 peptide binding; series mostly up to 114 µM; note: nearly all actives have a fitted effect of over 50% in size
Sequence (O75164 whole entry, looked up, the tested form may be a part): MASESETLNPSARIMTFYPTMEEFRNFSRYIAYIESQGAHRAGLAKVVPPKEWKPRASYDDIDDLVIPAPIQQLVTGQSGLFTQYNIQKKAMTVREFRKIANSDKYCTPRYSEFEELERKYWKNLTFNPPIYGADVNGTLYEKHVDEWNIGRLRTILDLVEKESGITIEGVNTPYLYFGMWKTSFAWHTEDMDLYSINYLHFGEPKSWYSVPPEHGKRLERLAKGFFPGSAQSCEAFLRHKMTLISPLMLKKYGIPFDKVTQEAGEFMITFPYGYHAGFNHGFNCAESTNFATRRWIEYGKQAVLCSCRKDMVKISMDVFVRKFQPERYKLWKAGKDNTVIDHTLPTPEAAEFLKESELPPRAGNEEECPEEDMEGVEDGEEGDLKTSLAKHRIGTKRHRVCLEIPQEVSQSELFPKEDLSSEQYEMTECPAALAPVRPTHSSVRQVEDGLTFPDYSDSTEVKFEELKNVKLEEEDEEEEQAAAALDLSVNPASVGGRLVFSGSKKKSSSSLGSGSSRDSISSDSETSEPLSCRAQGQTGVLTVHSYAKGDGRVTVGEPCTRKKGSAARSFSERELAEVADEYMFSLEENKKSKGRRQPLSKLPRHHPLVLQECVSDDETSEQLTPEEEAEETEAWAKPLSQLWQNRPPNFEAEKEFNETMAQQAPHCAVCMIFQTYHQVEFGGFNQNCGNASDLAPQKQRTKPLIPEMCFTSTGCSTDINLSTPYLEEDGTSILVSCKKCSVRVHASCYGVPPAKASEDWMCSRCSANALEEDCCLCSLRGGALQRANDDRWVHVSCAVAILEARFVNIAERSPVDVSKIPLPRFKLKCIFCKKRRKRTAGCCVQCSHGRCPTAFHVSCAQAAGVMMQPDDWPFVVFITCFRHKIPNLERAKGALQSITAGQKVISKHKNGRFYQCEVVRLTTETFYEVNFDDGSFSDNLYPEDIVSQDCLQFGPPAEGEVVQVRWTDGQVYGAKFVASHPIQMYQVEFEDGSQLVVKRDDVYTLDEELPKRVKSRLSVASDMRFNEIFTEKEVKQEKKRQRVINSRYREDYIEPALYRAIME
% is set by controls: 0 for no effect and ±100 for the full control effect; potency is the fitted concentration of half-maximal effect.

Potency, inactive:
CCNC(=O)c1cc2n(n1)CCCN(Cc1ccc(C)cc1)C2=O
Cc1noc(C)c1-c1ccc2ncnc(NCc3ccc(F)c(F)c3)c2c1
O=C(O)c1ccc2c(c1)N(Cc1ccc(F)cc1)C(=O)c1ccccc1S2=O (stereo not given)
COc1cc(OC)cc(C(=O)Nc2cc3nn(-c4ccccc4)nc3cc2Cl)c1
Cn1c(=O)cc(OCC(=O)N2CCN(c3ccccc3)CC2)c2ccccc21
Cc1ccccc1Nc1c([N+](=O)[O-])ccc2nonc12
Cc1cc(C)c(NC(=O)Cn2c(SCC(=O)NCc3ccccc3)nc3ccccc32)c(C)c1
O=C(CSc1ncn[nH]1)Nc1nsc(-c2ccccc2)n1
Cc1nn(C)c(C(=O)NNC(=S)NC2CCCCC2)c1Cl
CN(C)c1ccc(C(CNS(=O)(=O)c2cc(F)ccc2F)N2CCOCC2)cc1 (stereo not given)
Cc1cccc(C)c1NC(=O)CSc1nnc(-c2ccccc2)n1Cc1ccc2c(c1)OCO2
CCCNC(=O)CCC(=O)N1Cc2ccccc2Oc2ncccc21
CCOC(=O)c1ccccc1NC(=O)c1sc2nc(-c3ccc(F)cc3)cn2c1C
O=C(NC1CC(=O)N(c2ccc(F)cc2)C1)c1cccs1 (stereo not given)
CC1(C)CCc2cc(S(=O)(=O)N3CCN(c4nc(-c5cccs5)nc5ccccc45)CC3)ccc2O1
CCCCOCCCNC(=O)c1ccccc1OCC
Cc1cc(C)n(-c2nc(C(F)(F)F)nc3ccccc23)n1
CSc1nn(Cc2cccc(C)c2)c(N)c1S(=O)(=O)c1ccccc1
COc1ccc(NC(=O)CSC2=Nc3ccccc3C3=NC(CC(=O)NCc4ccccc4OC)C(=O)N23)cc1Cl (stereo not given)
Brc1nc2ncnc(NCc3ccco3)c2[nH]1
COc1ccccc1C(=O)Nc1c(C(=O)Nc2ccc(C)cc2)oc2ccccc12
COc1cccc(C(=O)NC2(C(F)(F)F)C(=O)Nc3c2c(=O)[nH]c(=O)n3-c2ccc(C)cc2)c1 (stereo not given)
Cc1ccccc1NC(=O)Cn1cc(C(=O)c2cccs2)c2ccccc21
CCOc1cc2[nH]c(=O)n(Cc3ccc(C(=O)NCCCN4CCCC4=O)cc3)c(=O)c2cc1OCC
CCCCN(CC)CCCNC(=O)c1nn(C)c2c1CS(=O)(=O)c1ccccc1-2
Cc1ccccc1CNC(=O)C1CCCN(S(=O)(=O)N(C)c2ccc(F)cc2)C1 (stereo not given)
O=C(c1ccc2c(c1)N(Cc1ccc(F)cc1)C(=O)c1ccccc1S2(=O)=O)N1CCN(c2ccccn2)CC1
Cc1cn(C)c(CC(=O)NCc2ccc(Cl)cc2)c1C(=O)O
Cc1c(Cl)cccc1NC(=O)c1noc2c1CCCC2
O=S(=O)(c1cccc(C(F)(F)F)c1)N1CCN(c2nc(-c3cccs3)nc3ccccc23)CC1
CCc1ccc(OCCCn2c(CCCNC(=O)C3CCCCC3)nc3ccccc32)cc1
CCn1c(SCC(=O)c2ccc(Cl)s2)nnc1-c1cccs1
COc1ccc(C(=O)CSc2nccc(=O)[nH]2)cc1
COc1ccc(Cn2c(=O)n(-c3ccccc3C)c(=O)c3c4c(sc32)CN(C(C)=O)CC4)cc1
O=C(c1ccc(Cl)cc1)n1nc(-c2cccnc2)nc1NCc1ccc(F)cc1
O=C(O)c1cccc2c1C(=O)N(C1CCCCC1)C2
Cc1cc(C)c(NC(=O)CSc2nc3nccnc3c(=O)n2CCc2c[nH]c3ccccc23)c(C)c1
CCCS(=O)(=O)c1ncc(Cl)c(C(=O)Nc2scc(-c3ccccc3)c2C(=O)OCC)n1
Cc1ccc(NC(=O)Cn2c(=O)n(-c3ccccc3)c(=O)c3c4c(sc32)CCCC4)cc1
CCc1ccc(CNC(=O)c2cc3c(=O)n(CC)c4ccccc4c3s2)cc1
CCCn1c(=N)c(C(=O)NCc2ccccc2)cc2c(=O)n3cccc(C)c3nc21
CCNC(=O)CC1C(=O)N(c2ccc(F)cc2)C(=O)N1Cc1ccc(C)cc1 (stereo not given)
CCOc1cccc2cc(-c3cn4c(n3)sc3cc(C)ccc34)c(=O)oc12
O=C(NNC(=O)c1cccnc1)Nc1ccccc1
COc1ccccc1N1CCN(C(CNC(=O)C(=O)NCc2ccc(C)cc2)c2cccnc2)CC1 (stereo not given)
Cc1ccc2nc(-c3ccc(O)cc3)c(Nc3ccc4c(c3)OCO4)n2c1
CCc1ccc(NC(=O)c2cc3c(=O)n(Cc4cccnc4)ccc3nc2C)cc1
Cc1ccc(F)cc1NC(=O)CCSc1nc(-c2ccco2)cc(C(F)(F)F)n1
CCn1c(=O)c2cc(C(=O)NCCc3ccc(Cl)cc3)sc2c2ccccc21
Cc1nc2ccc(S(=O)(=O)N(CC(=O)Nc3ccc(F)cc3)Cc3ccccc3)cc2s1
COc1ccc(Cl)cc1NC(=O)CN(C)CC(=O)Nc1ccc2c(c1)OCO2
COc1ccc(CCn2c3c(c(=O)[nH]c2=S)CN(C(C)C)CN3)cc1OC
CCCC(=O)Nc1ccc(NC(=O)c2sc3ccccc3c2Cl)cc1
COc1ccc(-c2nc(S(=O)(=O)c3ccccc3)c(N3CCCCC3)o2)cc1
CCC(=O)NNc1cc(=O)c2c(=O)n(C)c(=O)n(C)c2[nH]1
CCOc1ncccc1C(=O)NNC(=O)c1cccc(S(=O)(=O)Nc2ccccc2OC)c1
Cc1csc2nc(COc3ccc(NC(=O)COc4ccccc4)cc3)cc(=O)n12
COC(=O)c1cccc(Cn2nnc3sc4c(c3c2=O)CCC(C(C)(C)C)C4)c1 (stereo not given)
CN(c1ccccc1)S(=O)(=O)c1ccc2[nH]c(=O)[nH]c2c1
CCOc1ccc(CC(=O)NC2CCN(Cc3ccccc3)CC2)cc1
COC(=O)c1ccc(NC(=O)CSc2n[nH]c(-c3ccccc3)n2)cc1
O=C(OCCN1CCOCC1)C1(c2ccccc2)CCCCC1
COc1ccc(C2C(=O)N(C3CCCCC3)CC(=O)N2Cc2ccccc2Cl)cc1OC (stereo not given)
O=C1/C(=C/c2ccc(F)cc2)SC(=S)N1NS(=O)(=O)c1ccccc1
Cc1cccc(N(C)C(=O)CS(=O)(=O)c2cccc3nsnc23)c1
COc1cccc(CNS(=O)(=O)c2ccc3c(c2)CC(C)N3C(=O)C2CCC2)c1 (stereo not given)
COCCN(Cc1ccco1)C(=O)Cn1ncc2c([nH]c3ccccc32)c1=O
CCOC(=O)c1c(NC(=O)Cc2coc3ccc(CC)cc23)sc2c1CCC2
O=C(NCCc1ccc(Cl)cc1)c1ccc2nc(CCc3ccccc3)oc2c1
Cc1cccc(NC(=O)COc2ccc(Br)cc2C)n1
COc1ccccc1NC(=O)CSc1oc(-c2ccco2)nc1S(=O)(=O)c1ccc(Br)cc1
CCN(C(=O)COC(=O)c1ccccc1O)c1cccc2ccccc12
CC(=O)c1ccc(N2CCN(C3C(=O)c4ccccc4N3C(C)=O)CC2)cc1 (stereo not given)
COc1cccc(C(=O)NC2=NC(c3ccc(N(C)C)cc3)CC(=O)N2)c1 (stereo not given)

Potency, active:
CC(=O)NNc1cc(=O)c2c(=O)n(C)c(=O)n(C)c2[nH]1 10 µM
O=C(CN1C(=O)c2ccc([N+](=O)[O-])cc2C1=O)Nc1nnc(C2CC2)s1 79.4 µM
COc1cc(/C=N/Nc2ccc(C)cc2)cc(Br)c1O 50.1 µM
COc1ccc(CN2CCCC(C(=O)N3CCCCC3)C2)cc1 (stereo not given) 79.4 µM
Cc1cc(OCCN2CCCC2)cc(C(C)C)c1 5.01 µM
Cc1c(CC(=O)N2CCN(C(=O)C3COc4ccccc4O3)CC2)c(=O)oc2c(O)c(O)ccc12 (stereo not given) 2.82 µM
CC1C(C)N(C(=O)CCl)c2ccccc2N1C(=O)CCl (stereo not given) 28.2 µM
CCOc1ccc(N2C(=O)/C(=C/c3ccc(C)o3)N(C)C2=S)cc1 35.5 µM
CN(C)c1cc(N)c2ccccc2n1 (tested in a mixture with another compound) 2.82 µM
COc1ccc(C(CCN2CCOCC2)c2c(OC)cc(OC)c3c2OC(=O)CC3c2ccc(OC)cc2)cc1 (stereo not given) 35.5 µM
CN(C)c1ccc(C(=S)N2CCN(C(=S)Nc3ccc(Cl)cc3)CC2)cc1 28.2 µM
COc1cccc(NC(=S)NC(=O)c2c(Cl)c(C)nn2C)c1 89.1 µM
CCCCN(Cc1ccccc1)C(=O)C1CCN(Cc2sccc2C)CC1 5.62 µM
CC1CCCC(C)N1C(=O)CN1CCN(c2nc(-c3ccc(F)cc3)cs2)CC1 (stereo not given) 79.4 µM
O=C(CN1C(=O)COc2ccccc21)Nc1ccc(F)cc1 50.1 µM
N#C/C(=C\C1=C(N2CCOCC2)C(=C\c2ccccc2)/CC1)C(=O)Nc1ccccc1F 4.47 µM
COc1ccc(C(=O)N2CCCCC2C(=O)Nc2ccc(-n3nc(C)cc3C)cc2)o1 (stereo not given) 15.8 µM
CCOc1ccc(CN2CCCN(C)CC2)cc1 3.55 µM
COc1ccc(N2C(=O)CC(Sc3n[nH]c(-c4ccc(C)cc4)n3)C2=O)cc1 (stereo not given) 2 µM
CCNC(=S)N(CCc1c(C)[nH]c2ccc(C)cc12)Cc1ccco1 63.1 µM

Activity change, negative = inhibition, inactive:
O=C(O)CCC(=O)NCc1ccc(C(=O)O)cc1 -1.53% [at 57.1 µM]
